Experimental data taken from PubChem BioAssay (EPA / NIEHS).
Active and inactive are the calls of the source. How the source made its calls: active means hit-call score of the fitted dose curve at least 0.9, where 1 is the maximum; inactive means score below 0.9.

Test: ATG_Sox_CIS: Attagene CIS-FACTORIAL HepG2 Assay for human SRY-box transcription factor (SOX) (AID 2282960)
Settings: HepG2 Attagene cis-factorial SOX reporter, mRNA; actives raise or lower the signal
Protocol: ATG_CIS is a cell-based, multiplexed-readout assay that uses HepG2, a human liver cell line, with measurements taken at 24 hours after chemical dosing in a 24-well plate.ATG_Sox_CIS is one of 52 assay component(s) measured or calculated from the ATG_CIS assay. It is designed to make measurements of mRNA induction, a form of inducible reporter, as detected with fluorescence intensity signals by Reverse transcription polymerase chain reaction (RT-PCR) and Capillary electrophoresis technology.Data from the assay component ATG_Sox_CIS was analyzed into 1 assay endpoint. This assay endpoint, ATG_Sox_CIS, was analyzed with bidirectional fitting relative to DMSO as the negative control and baseline of activity. Using a type of inducible reporter, measures of mRNA for gain or loss-of-signal activity can be used to understand the reporter gene at the transcription factor-level as they relate to the gene SOX1. Furthermore, this assay endpoint can be referred to as a primary readout, because this assay has produced multiple assay endpoints where this one serves a reporter gene function. To generalize the intended target to other relatable targets, this assay endpoint is annotated to the dna binding intended target family, where the subfamily is HMG box protein.
Human liver HepG2 cells are transiently transfected with multiple reporter transcription units (MRTUs) in 6-well plates using FuGene 6 reagent (Roche; 3 ml FuGene/1 mg DNA). The MRTU constructs are regulated by a cis-regulating element (promoter). […] A major difference between the CIS and TRANS system is that in CIS activities of endogenous TFs are measured, whereas the TRANS assay evaluates changes in activities of exogenous, chimeric NR-Gal4 proteins. […] At the end of 24 hour incubation, total RNA was isolated using TriZol reagent (Invitrogen). The isolated RNA is then reverse-transcribed using oligo(dT) primer and Mo-MLV reverse transcriptase (Invitrogen) with DNAse I (Ambion) treatment for 30 min. The one-tenth of the produced cDNA was amplified by PCR using Taq DNA polymerase (Invitrogen) and two reporter sequence-specific primers. The PCR products were fluorescently labeled by primer extension with 6-arboxyfluorescein (6-FAM) 5'-labeled reporter sequence-specific primer (2 min at 95 C, 20 s at 68 C and 10 min at 72 C) and these products were digested with 5U of HpaI (New England Biolabs) for 2h at 37 C. The fragments were purified using Qiaquick PCR columns (Qiagen), analyzed on an ABI 3130xL genetic analyzer (Applied Biosystems) with peak positions identified by using a set of X-rhodamine (ROX)-labeled MapMarker1000 molecular weight standards (BioVentures). The raw capillary electrophoresis data was processed using Attagraph software (Attagene).

For CN(C)c1ccc(C(=N)c2ccc(N(C)C)cc2)cc1, which outcome is on record?
The outcome was “inactive”.

Which outcome does the source give for COC(=O)/C=C\C(=O)O here?
The outcome was “inactive”.

For C=C[Si](C)(C)O[Si](C)(C)C=C, which outcome is on record?
Its outcome is “inactive”.

For CC1=CC[C@H]2C[C@@H]1C2(C)C, which outcome is on record?
Its outcome is “inactive”.

Which outcome does the source give for CCCCCC/C=C\CCCCCCCC(=O)O here?
The outcome was “inactive”.

With CC(C)(C)c1ccc(-c2ccc(C(C)(C)C)cc2)cc1 as the molecule, how does the outcome read?
The outcome was “inactive”.

Which outcome does the source give for CCCCCCCCCCCSCC(=O)O here?
The outcome was “inactive”.

For O=c1[nH]nc(-c2ccc([N+](=O)[O-])o2)o1, which outcome is on record?
The outcome was “inactive”.

For CCc1c(C(=O)O)c(=O)cnn1-c1ccc(Cl)cc1, which outcome is on record?
Its outcome is “inactive”.

Which outcome does the source give for Cc1ccc2oc(=O)ccc2c1 here?
Its outcome is “inactive”.

With CC(=O)Nc1nnc(S(N)(=O)=O)s1 as the molecule, how does the outcome read?
The outcome was “inactive”.

With CC1(C)O[C@@H]2C[C@H]3[C@@H]4C[C@H](F)C5=CC(=O)C=C[C@]5(C)[C@@]4(F)[C@@H](O)C[C@]3(C)[C@]2(C(=O)CO)O1 as the molecule, how does the outcome read?
The outcome was “inactive”.

For C[C@]12CCC(=O)C=C1CC[C@@H]1[C@@H]2C(=O)C[C@@]2(C)[C@H]1CC[C@]2(O)C(=O)CO, which outcome is on record?
The outcome was “inactive”.

Which outcome does the source give for O=Cc1ccc(CO)o1 here?
The outcome was “inactive”.

Which outcome does the source give for O=P(O)(O)Oc1ccccc1 here?
Its outcome is “inactive”.

Which outcome does the source give for O=Nc1ccc(O)cc1 here?
The outcome was “inactive”.

For CCC(C)(C)C1CCCCC1OC(C)=O (stereo not given), which outcome is on record?
Its outcome is “inactive”.

For COC(=O)c1c(C)cc(O)c(C)c1O, which outcome is on record?
The outcome was “inactive”.

Which outcome does the source give for CCCCCCC1(C)CCC(=O)O1 (stereo not given) here?
Its outcome is “inactive”.

For CC(C)CCCC(C)CC=O (stereo not given), which outcome is on record?
The outcome was “inactive”.

For CCO[Si](CCCN=C=O)(OCC)OCC, which outcome is on record?
Its outcome is “inactive”.

With SCCc1cnccn1 as the molecule, how does the outcome read?
The outcome was “inactive”.

Which outcome does the source give for CCCCCCC(O)CO (stereo not given) here?
The outcome was “inactive”.

For C[C@]12C=CC(=O)C=C1CC[C@@H]1[C@@H]2[C@@H](O)C[C@@]2(C)[C@H]1CC[C@]2(O)C(=O)CO, which outcome is on record?
Its outcome is “inactive”.

For O=C(Cl)c1cc(C(=O)Cl)cc(C(=O)Cl)c1, which outcome is on record?
Its outcome is “inactive”.

For CC(=O)OC(C)C, which outcome is on record?
The outcome was “inactive”.

For C=CC(=O)OCC(Br)CBr (stereo not given), which outcome is on record?
Its outcome is “inactive”.

With O=C(c1ccccc1)c1ccc(O)c(O)c1O as the molecule, how does the outcome read?
The outcome was “inactive”.

For CC(=O)OCCC1CCCCC1, which outcome is on record?
Its outcome is “inactive”.

For O=C1C=CC(=O)O1, which outcome is on record?
The outcome was “inactive”.

For CCCCCCCCCCCCCOP(=O)(O)O, which outcome is on record?
The outcome was “inactive”.

For c1ccc2c(c1)ccc1cc3c(ccc4ccccc43)cc12, which outcome is on record?
Its outcome is “inactive”.

For CC(C)c1ccc2c(c1)CC[C@H]1[C@](C)(CN)CCC[C@]21C, which AC50 is on record?
The AC50 was 6.13 µM (active).

With [Cl][Nd]([Cl])[Cl] as the molecule, how does the outcome read?
Its outcome is “inactive”.

With NC(=O)c1ccccc1O as the molecule, how does the outcome read?
Its outcome is “inactive”.

For C1CN(SSN2CCOCC2)CCO1, which outcome is on record?
The outcome was “inactive”.

Which outcome does the source give for O=C(O)CC(C(=O)O)C(CC(=O)O)C(=O)O (stereo not given) here?
The outcome was “inactive”.

For Cn1c(=O)[nH]c2ncn(C)c2c1=O, which outcome is on record?
Its outcome is “inactive”.

Which outcome does the source give for Oc1ccc(Cl)cc1Cc1cc(Cl)ccc1O here?
The outcome was “inactive”.

With Nc1ccc2cc3ccccc3cc2c1 as the molecule, how does the outcome read?
The outcome was “inactive”.
